{"source": "PubChem BioAssay (NCI)", "note": "About 79,000 compounds went through this panel and 15% of them were active in at least one assay; those are over-represented in the sample as a whole. Unmarked numbers belong to inactive results. The source made the active and inactive calls. No stated cut-off is given here; in the data, active means growth inhibition above about 70%; inactive means the rest."}
{"experiment": "NCI Yeast Anticancer Drug Screen. Data for the mlh1 rad18 strain (AID 175)", "settings": "S. cerevisiae mlh1 rad18 strain growth inhibition; at 50.0 µM; hits give high values", "procedure,_shortened": "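Genetically defined yeast (DNA repair-deficient) exposed to compounds; growth inhibition determined relative to vehicle.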"}
{"compound": "COc1ccc2c(ccc[n+]2C)c1", "growth inhibition": "-25.4%"}
{"compound": "NC(=O)c1cc2c3ccccc3ccn2c1-c1ccccc1", "growth inhibition": "60%"}
{"compound": "O=C(CC(CC(=O)c1ccccc1)c1ccccn1)c1ccccc1", "growth inhibition": "-42.1%"}
{"compound": "Cn1c(=O)[nH]c2ccccc2c1=O", "growth inhibition": "5.05%"}
{"compound": "C=COC(=O)C(C)(C)C", "growth inhibition": "31.5%"}
{"compound": "CN1CCN(C(=S)S)CC1", "growth inhibition": "5.15%"}
{"compound": "CC(=O)c1cccs1", "growth inhibition": "6.7%"}
{"compound": "C/C(=N\\Nc1ccc([N+](=O)[O-])cc1[N+](=O)[O-])c1ccc(Br)cc1", "growth inhibition": "3.05%"}
{"compound": "CCC12OC(COc3ccccc3)CN1CCN2c1ccccc1", "note": "(configuration not stated)", "growth inhibition": "-11.5%"}
{"compound": "CC1(C)OC(=O)CC1=O", "growth inhibition": "-3.2%"}
{"compound": "CCOC(=O)c1ccc(NC(=O)Nc2nccs2)cc1", "growth inhibition": "6.1%"}
{"compound": "NC(=O)N1CCOCC1", "growth inhibition": "17.9%"}
{"compound": "C[n+]1c(/C=C\\C=C\\N2CCCCC2)sc2ccccc21", "growth inhibition": "27.9%"}
{"compound": "NC(CCl)=NCC12CC3CC(CC(C3)C1)C2", "growth inhibition": "56.9%"}
{"compound": "C=C(OC(C)=O)c1ccccc1", "growth inhibition": "0.05%"}
{"compound": "CCC(=O)C1C(=O)c2ccccc2C1=O", "growth inhibition": "20.4%"}
{"compound": "COc1ccc(/C=N/NC(=O)COCC(=O)N/N=C/c2ccc(OC)cc2)cc1", "growth inhibition": "-25.6%"}
{"compound": "CC(c1ccccc1)N(C)C", "note": "(configuration not stated)", "growth inhibition": "1.6%"}
{"compound": "NC(=S)c1c(N)n(C2OC(CO)C(O)C2O)c2ncnc(N)c12", "note": "(configuration not stated)", "growth inhibition": "2.55%"}
{"compound": "C1CCc2onc(-c3noc4c3CCCCC4)c2CC1", "growth inhibition": "2.8%"}
{"compound": "COC(=O)c1ccccc1C(=O)c1c(C)cc(C)cc1C", "growth inhibition": "50.3%"}
{"compound": "CN1C(=O)NC(c2ccc(Cl)cc2)(c2ccc(Cl)cc2)C1=O", "growth inhibition": "91% (active)"}
{"compound": "CCCOCc1cn[nH]n1", "growth inhibition": "-2.35%"}
{"compound": "NS(=O)(=O)c1cc(=O)[nH]c(=O)[nH]1", "growth inhibition": "3.4%"}
{"compound": "O=C(O)C1CSC(c2ccccc2)N1", "note": "(configuration not stated)", "growth inhibition": "2.55%"}
{"compound": "C=CCC(OC(C)=O)c1ccc(OC)c(OC)c1", "note": "(configuration not stated)", "growth inhibition": "9.5%"}
{"compound": "COc1cc(N)c2ncccc2c1Cl", "growth inhibition": "30.4%"}
{"compound": "CC(=O)Oc1c(Cl)cccc1-c1ccccc1", "growth inhibition": "13.4%"}
{"compound": "CC(C)C(C)(C)C(=O)C(C)(C)C(C)(C)C", "growth inhibition": "7.95%"}
{"compound": "c1ccc2c(NCCCN3CCN(CCCNc4c5ccccc5nc5ccccc45)CC3)c3ccccc3nc2c1", "growth inhibition": "14.9%"}
{"compound": "O=S(=O)(O)c1ccc(O)c(C2CCCCC2)c1", "growth inhibition": "31.4%"}
{"compound": "Cc1ccc2nc(-c3ccc(N=Cc4ccccc4O)cc3)sc2c1", "growth inhibition": "12.3%"}
{"compound": "CCCCCCCCCCCCCC/C=C\\C(CC(=O)O)C(=O)O", "note": "(configuration not stated)", "growth inhibition": "-19.2%"}
{"compound": "OCCc1ccc(Cl)cc1", "growth inhibition": "7.9%"}
{"compound": "CCOC(C=O)OCC", "growth inhibition": "-10.9%"}
{"compound": "Cc1ccc2nc(N)nnc2c1", "growth inhibition": "-3.15%"}
{"compound": "O=[n+]1ccn([O-])c2ccccc21", "growth inhibition": "20.6%"}
